In PubChem BioAssay AID492952 (Southern Research Specialized Biocontainment Screening …, 2010):
Out of some 2,300 compounds screened, about 1,500 (65%) were called active. So high a share suggests a set chosen from earlier hits. This is one part of the list. Measured potencies and affinities stand elsewhere. A number with no mark means an inactive call. How the calls were made is not given here.

Assay: replicating M. tuberculosis growth inhibition, dose response, non-replicating M. tuberculosis project, H37Rv (AID 492952);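 further: Mycobacterium tuberculosis grown in culture; growth inhibition read after a week of incubation; 0% = bacteria alone untreated and 100% = bacteria with high antibiotic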
Conditions: series mostly up to 50 µM; inhibition: at the top concentration

Row | SMILES | inhibition
1 | COc1cc(CNCCNC(=O)c2nonc2N)ccc1OCc1ccc(Cl)cc1 | 18.4%
2 | O=C(NNc1ccc([N+](=O)[O-])cc1)C1CC1c1ccccc1 (stereo not drawn) | 21.1%
3 | Cc1cccc(OCC(O)Cn2c(=N)n(Cc3ccccc3)c3ccccc32)c1 (stereo not drawn) | 10.8%
4 | CCOc1ccc(Cn2c(=O)oc3ccccc32)cc1 | 4%
5 | Cc1ccc(C(=O)N2N=C(CC(C)C)CC2(O)C(F)(F)F)o1 (stereo not drawn) | 4.03%
6 | O=C(C/C=N\OCc1ccc([N+](=O)[O-])cc1)Nc1ccc(Br)cc1 | 17.8%
7 | CCSc1nsc(NC(=O)Nc2ccc(F)cc2F)n1 | 5.85%
8 | C=CCc1ccc2oc(C(=O)OCC)cc(=O)c2c1O | 7.41%
9 | CCC1(O)CC(c2ccccc2)=NN1C(=O)c1ccccc1F (stereo not drawn) | 6.6%
10 | COc1ccc(/C=N/NC(=O)C(=O)NCc2cccnc2)cc1OC | -6.15%
11 | O=Cc1ccnc(-c2ccc(OC(=O)c3ccco3)cc2)n1 | 1.13%
12 | COc1cc(/C=N/Nc2ccc(Cl)c(C(=O)O)c2)ccc1OC(=O)c1cccs1 | 5.49%
13 | Cn1c(SCCOc2cccc(Cl)c2)nnc1-c1ccncc1 | -0.26%
14 | Cc1ccc(S(=O)(=O)NCC(=O)OCCOc2cccc(Cl)c2)cc1 | 7.77%
15 | CN(CCS(=O)(=O)c1ccc(Cl)cc1)Cc1cccnc1 | 1.79%
16 | Cc1ccc(NC(=O)CCSc2nnc(-c3ccco3)o2)cc1 | -17.6%
17 | CCCn1nnnc1NCc1ccc(C(C)C)cc1 | 2.16%
18 | CCCn1nnnc1NCc1ccc(CC)cc1 | 5.44%
19 | CCCn1nnnc1NC(=O)COc1ccc(Br)cc1 | 4.6%
20 | Cc1ccc(-c2nnc(NC3CCCC3)s2)cc1 | 9.87%
21 | Oc1c(Br)cc(Br)cc1/C=N/c1nccs1 | 1.77%
22 | O=C(NCc1ccc(F)cc1)c1ccc(Br)o1 | -8.86%
23 | Cc1cccc(NC(=O)c2n[nH]c([N+](=O)[O-])c2Br)c1C | 6.95%
24 | Cc1cccc(NCc2nnc(-c3ccccc3)o2)c1C | 6.77%
25 | C=C[C@]1(C)C=C2CCC3[C@](C)(CCC[C@@]3(C)C(=O)O)C2CC1 (stereo partly drawn) | 11.8%
26 | CCn1nnc(NC(=O)c2ccc([N+](=O)[O-])o2)n1 | 7.33%

Row | SMILES | inhibition
27 | O=C(Nc1ccccc1N1CCN(C(=O)c2ccc(Cl)cc2)CC1)c1ccc([N+](=O)[O-])o1 | 9.94%
28 | O=C(c1ccc(Br)o1)N1CCC(Cc2ccccc2)CC1 | 8.42%
29 | CC1CCN(C(=O)C2COc3ccccc3O2)CC1 (stereo not drawn) | -4.97%
30 | O=C1NC2(CCC3(CC2)OCCO3)NN1c1ccc(Cl)cc1 | -1.65%
31 | Cc1c(NC(=O)c2coc(=O)c(Br)c2)c(=O)n(-c2ccccc2)n1C | -3.48%
32 | NC(=O)c1ccc(-c2ccc(Br)cc2)o1 | 17.1%
33 | O=C(NC1=NCCS1)c1ccc(-c2ccc(Cl)cc2)o1 | 17.6%
34 | O=C(COC(=O)Cc1ccc(Br)cc1)Nc1ccc(N2CCOCC2)cc1 | 3.83%
35 | CC(CCc1ccccc1)NC(=O)COC(=O)c1cccs1 (stereo not drawn) | 7.79%
36 | COc1ccc(C(=O)COC(=O)CCC(=O)c2cccs2)cc1 | 7.37%
37 | COc1ccc(N=N/C(=C\O)C(=O)c2cccs2)cc1 | -1.77%
38 | CC(C)(NO)/C(=N\O)c1ccccc1 | -0.87%
39 | CCC1CCc2sc(C(=O)NCC3CCCO3)cc2C1 (stereo not drawn) | -2.23%
40 | CCc1cc(C(c2ccncc2)N2CCN(C)CC2)c(NC(=O)c2ccccc2)s1 (stereo not drawn) | -2.97%
41 | CC(C)(C)c1ccc(C(=O)N2CCCC2)s1 | 1.22%
42 | COc1ccccc1N1CCN(C(=O)CCn2c(=O)[nH]c3ccsc3c2=O)CC1 | 4.43%
43 | CC(=O)Oc1ccc(N(C(C)=O)S(=O)(=O)c2cccs2)c2ccccc12 | 0.62%
44 | COc1cccc(OCC(=O)NNC(=O)c2cccs2)c1 | -1.49%
45 | COc1ccc(-c2cc(O)cc(O)c2)cc1 | 0.3%
46 | COc1ccc(-c2nc(C=O)cs2)cc1 | 24.4%
47 | CCc1ccc(C(C)NC(=O)C2CCCO2)cc1 (stereo not drawn) | -2.83%
48 | Cc1ccc2cc(/C=N/NC(=O)[C@H](C)NC(=O)OC(C)(C)C)c(Cl)nc2c1 | 4.71%
49 | NC(N)=N/N=C/c1cccc([N+](=O)[O-])c1O | -3.2%
50 | CCOc1ccc(NC(=O)CCc2ccc(C)o2)cc1 | 6.91%
51 | COCC(=O)Nc1ccccc1NC(C)=O | -2.75%
52 | Cc1cccc(NC(=O)CO/N=C/c2ccc3c(c2)OCO3)c1 | 18%

Row | SMILES | inhibition
53 | CCOC(=O)C(=CNNc1cccc(Cl)c1)C(=O)OCC | 5.8%
54 | COc1ccc(C(=O)CCNc2ccc(F)cc2)cc1 | -0.64%
55 | CCc1nnc(NC(=O)CN2CCN(Cc3ccc(F)cc3)CC2)s1 | -1.34%
56 | O=C(CN1CCN(c2ccccc2)CC1)Nc1nnc(-c2ccccc2)s1 | 1.95%
57 | CCOC(=O)c1ccc(NC2OC(=O)c3ccccc32)cc1 (stereo not drawn) | 6.55%
58 | CCOC(=O)c1ccc(N=C(CC)c2c(O)n(C)c(=O)n(C)c2=O)cc1 | 4.28%
59 | O=C(O)c1ccccc1C(=O)NNc1ccc(F)cc1 | 0.91%
60 | Nc1scc(-c2ccncc2)c1Cl | 3.7%
61 | CC(C)Oc1ccc(CNC(=O)Oc2ccccc2)cc1 | 0.25%
62 | COc1ccc(C(C)NC(=O)CCc2ccccc2)cc1 (stereo not drawn) | 0.5%
63 | C/C(=N\NC(=O)c1ccccc1O)C1C(=O)c2ccccc2C1=O | -0.04%
64 | O=C(O)CCCCCN1C(=O)CSC1=S | 24%
65 | Cc1cccc(CC(=O)NCC2CCCCC2)c1 | -1.82%
66 | Clc1ccccc1CSc1nnc([C@@H]2CCCN2)o1 | 3.84%
67 | S=c1[nH]c2ccccc2o1 | -5.96%
68 | Cc1ccc(CNCc2cc(Cl)ccc2O)cc1 | 5.45%
69 | Cc1cc(OCCOCCNCc2ccccc2)ccc1C(C)C | 18.1%
70 | COc1ccc(NCC(=O)N2CCCC2)cc1Cl | 12.3%
71 | CC(=O)c1ccc(NC(=O)CCc2ccc(C)o2)cc1 | -4.59%
72 | CCc1ccc(NC(=O)CCc2ccc(C)o2)cc1 | -10.7%
73 | FC(F)(F)c1nc(SCc2ccc(Cl)cc2Cl)n[nH]1 | 1.2%
74 | Clc1ccc(SCCCCn2ccnc2)cc1 | 9.6%
75 | CCCCOc1ccc(CSCCN)cc1Cl | -9.05%
76 | Cc1ccc(OCCCCn2ccnc2)c([N+](=O)[O-])c1 | 0.31%
77 | CCc1ccc(OCCCC(=O)Nc2nccs2)cc1 | 3.19%
78 | O=C(COc1ccc2ccccc2c1)NNC(=O)c1cccs1 | 4.45%

Row | SMILES | inhibition
79 | CCCCCCCCCCn1cc(C(C)=O)c(=O)[nH]c1=O | -6.79%
80 | CCOC(=O)Cc1cc(=O)n2[nH]cc(-c3ccc(Cl)cc3)c2n1 | 16.1%
81 | CCOC(=O)C1(O)CC(C)=NN1C(=O)c1cccc(Br)c1 (stereo not drawn) | 2.82%
82 | N#Cc1ccc(N=c2ssnc2Cl)cc1 | -4.86%
83 | CC1(C)C[C@H]2C=C(C=O)[C@]3(C=O)C[C@]3(C)[C@H]2C1 | -4.11%
84 | CCc1nnc(N/N=C/c2c(F)cccc2Cl)n1N | 2.29%
85 | CC(C)(C)c1cc(CN2CCC(O)CC2)cc(C(C)(C)C)c1O | 2.57%
86 | COc1ccc(NC(=O)COc2ccc3c(c2)CCC3)cc1 | 1.64%
87 | O=C(COc1ccc(Br)cc1)N/N=C1/SCC(=O)N1Cc1ccccc1 | -21%
88 | O=C(COc1ccc(Cl)cc1)Nc1ccccc1Cl | -1.26%
89 | Cc1ccc(OCC(=O)N2CCCc3ccccc32)cc1 | -4.58%
90 | O=C(COC(=O)c1cccc([N+](=O)[O-])c1)NCc1cccs1 | 18%
91 | O=C(COc1ccc(Cl)cc1)OCC(=O)N1CCCc2ccccc21 | 5.36%
92 | Cn1c(SCc2c(F)cccc2Cl)nc2c(c1=O)SCC2 | 3.61%
93 | COc1cccc(/C=N/NC(=O)c2ccoc2C)c1O | 20.1%
94 | Cc1ccc(C(=O)N/N=C/C=C/c2ccccc2)cc1 | 19.8%
95 | CCc1ccc(N=CC2=C(O)CC(c3ccco3)CC2=O)cc1 (stereo not drawn) | 3%
96 | CC(=O)N(c1nnc(-c2ccc(C)cc2)s1)C1CCCC1 | 20.1%
97 | O=C(NCCC1=CCCCC1)c1ccc(F)cc1 | -3.67%
98 | O=C(NCCC1=CCCCC1)c1ccc(Br)o1 | -0.64%
99 | COc1ccccc1-c1nnc(-c2ccc(C)cc2)o1 | 7.38%
100 | COc1ccccc1-c1cc(SC)c(C#N)c(=O)o1 | -0.91%
101 | FC(F)(F)c1ccc(NCCc2ccccc2)nc1 | -0.21%
102 | O=C(COC(=O)c1cccc(C(F)(F)F)c1)NCc1ccccc1 | -2.81%
103 | CCOC(=O)Cc1csc(NC(=O)COc2ccc3c(c2)CCC3)n1 | 0.53%
104 | Nc1nnc(SCCCC(=O)c2ccc(Br)cc2)s1 | 5.18%

Row | SMILES | inhibition
105 | O=C(CNC(=O)c1ccc(Br)cc1)c1ccc(Br)cc1 | 23.6%
106 | Cc1cccc(C)c1NC(=O)c1sc(N)nc1-c1ccccc1 | -4.98%
107 | Cc1ccc(C(=O)N/N=C\c2ccc[nH]2)cn1 | -5.12%
108 | COc1cccc(/C=N/N2C(=O)CSC2=S)c1O | -2.68%
109 | O=C(N/N=C\c1ccco1)c1cncc(Br)c1 | 16.6%
110 | Cc1ccc(C(=O)c2cncc(Br)c2)cc1 | -7.1%
111 | Nn1c(SCCOc2ccc(Cl)cc2)nnc1-c1cccnc1 | -2.3%
112 | CSCCC(=O)N1CCCC(N2CCN(c3cccc(C(F)(F)F)c3)CC2)C1 (stereo not drawn) | 4.08%
113 | COC(=O)c1ccc(CO/N=C/c2ccc(OC)cc2)o1 | 4.34%
114 | CCCNC(=O)c1ccc(COc2ccc(C)cc2)o1 | 1.85%
115 | Cc1cccc2c(CC(=O)O)noc12 | 1.24%
116 | O=C(NNc1ccc([N+](=O)[O-])cc1)c1ccccc1Cl | 3.86%
117 | CC1(C)CC(=O)c2cc(C(=O)NNc3ccccc3)c(=O)n(-c3ccccc3)c2C1 | 14.9%
118 | Clc1ccc2c(N3CCCC3)ccnc2c1 | -0.83%
119 | Cc1ccc(O)c(C(=O)c2cc(C#N)c(=O)n(-c3nccs3)c2)c1 | 4.6%
120 | Cn1c(=O)c2c(=O)cc(NNC(=O)CC#N)[nH]c2n(C)c1=O | 3.96%
121 | Cc1ccc(/C=C2\SC(=S)N(C3CCS(=O)(=O)C3)C2=O)o1 (stereo not drawn) | -0.18%
122 | O=C(COC(=O)c1cccs1)NCCC1=CCCCC1 | 1.34%
123 | Cc1ccsc1C(=O)OCC(=O)NCCC1=CCCCC1 | 2.87%
124 | O=C(c1ccc(Cl)cc1)c1nnc(-c2ccncc2)o1 | -4.56%
125 | Cc1ccc(N=N/C(=C\O)C(=O)c2ccncc2)cc1 | 3.09%
126 | O=C(Nc1nnc(-c2ccc(Cl)cc2)o1)c1cccc(N2C(=O)CCC2=O)c1 | -1.86%
127 | FC(F)(F)c1ccc(-c2nnc(-c3cccnc3)o2)cc1 | 5.31%
128 | CC1(c2nnc(-c3ccccc3)o2)CC(c2ccc(Cl)cc2)=NO1 (stereo not drawn) | -7%
